Dicer processing: blocks human Dicer maturation of pre-miR-21; cat-ELCCA pre-miR-21 Dicer processing, chemiluminescence; stronger effect = higher value; 47,000 tested, 6% active; z-score at 25 µM; Q9UPY3; in the data active means z-score above about 3, passing the limit was not always enough;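 further: higher signal means more uncleaved substrate so more Dicer inhibition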
Numbers stand for hits; - = inactive. The sample as a whole holds a higher share of hits than the screen did.

SMILES	Dicer processing
CCOCCOC(=O)C1=C(C)NC2=C(C(=O)CC(C)(C)C2)C1c1ccc(OC)c(OC)c1 (stereo not given)	-
Cc1ccc(-c2nc(NC(=O)c3ccccc3)sc2C)cc1Cl	-
O=C(Nc1nc2n(n1)C(c1ccc(F)cc1)C=C(c1ccc(Cl)cc1)N2)c1cccs1 (stereo not given)	17
CC(=O)/C(=C\N=S(C)(=O)c1ccccc1)S(=O)(=O)c1ccc(Cl)cc1 (stereo not given)	-
O=C(O)c1ccc(NS(=O)(=O)c2ccc3c4c(cccc24)C(=O)S3)cc1	-
Cc1ccc(S(=O)(=O)Nc2nc3ccc(N)cc3s2)cc1	8.04
CN(C)S(=O)(=O)c1ccc2c3c(cccc13)C(=O)N2C(=O)c1cccnc1	-
CN(CCc1ccccn1)Cc1ccc(Cl)cc1	3.7
COc1cc(OC)cc(-c2nc(-c3cccc(C)c3)no2)c1	-
O=S(=O)(Nc1ncccn1)c1ccc(N=Cc2ccccc2O)cc1	-
O=C(O)CN1C(=O)c2cccc3cccc(c23)C1=O	3.69
Cc1ccc(-c2noc(-c3cc(-c4ccccc4)c(C(F)(F)F)s3)n2)cc1	-
Cc1cccc(NC(c2ccc(F)cc2)c2ccc3ccc(C)nc3c2O)n1 (stereo not given)	-
O=C(Cn1c(NCCO)nc2ccccc21)c1ccc(Cl)cc1	-
CC1=C2CCC(C)CC23C2C(=O)N(Cc4ccc(Cl)cc4)C(=O)C2C1C1C(=O)N(Cc2ccc(Cl)cc2)C(=O)C13 (stereo not given)	-
COc1ccc(NC(=O)N2c3ccccc3Sc3ccccc32)cc1OC	-
Cc1ccc2c(=O)c(C(=O)c3ccccc3C)coc2c1	-
COc1cc(C2Oc3ccccc3C3CC(c4ccccc4O)=NN32)ccc1O (stereo not given)	11.1
CC1=CC(C)(C)Nc2ccc(OC(=O)c3ccc(Cl)cc3)cc21	-
Cc1ccc(S(=O)(=O)CCS(=O)(=O)c2cccs2)cc1	-
CCCOc1ccccc1C1C(C(=O)OCCOCC)=C(C)NC2=C1C(=O)CC(C)(C)C2 (stereo not given)	-
CCOC(=O)N/N=C(\C)COc1ccc(-c2csnn2)cc1	-
COc1ccc(NS(=O)(=O)c2ccc(Cl)cc2)c([N+](=O)[O-])c1	-
Cc1c(N)ccc2[nH]c(-c3ccc(N)cc3)nc12	6.3
NC(=S)NNc1ccc(Cl)c(Cl)c1	-
SMILES	Dicer processing
Cc1ccc(C(=O)CNC2=NCCC2)cc1	-
O=c1[nH][nH]c(=S)n1-c1ccc(Cl)c(Cl)c1	-
Cc1ccc(Oc2ncccc2[N+](=O)[O-])c([N+](=O)[O-])n1	-
COc1cc(CNCCO)ccc1OCc1ccc(F)cc1	-
O=C(Oc1cccc2cccnc12)c1ccccc1Br	-
Cc1nnc2n1NC(c1ccc(F)cc1)C(C(=O)Nc1ccc(Br)cc1)S2 (stereo not given)	-
O=C(NCC1c2ccccc2CCN1C(=O)CN1CCOCC1)C1CCCCC1 (stereo not given)	4.5
Cc1nnc(SCc2c(Cl)cccc2Cl)n1-c1ccc2c(c1)OCCO2	-
CCOc1cccc(C2N=C(N)Nc3nc4ccccc4n32)c1 (stereo not given)	-
COc1cccc(N2CC(=O)N(NC(=O)Nc3cccc(Cl)c3)CC2=O)c1	-
CC(C)N(CCC#N)C(=O)Nc1ccc(F)cc1	-
Clc1ccccc1CN1CCN(Cc2c[nH]c3ccccc23)CC1	4.48
O=C(O)c1cnn2c(C(F)F)cc(-c3ccc(F)cc3)nc12	-
COc1ccc(/C=N/NC(=O)c2sc(=S)n(-c3ccccc3)c2N)cc1	-
NC(=O)c1oc2ccccc2c1NC(=O)c1cccc(Br)c1	-
O=C(Oc1ccc2c(c1)oc(=O)c1ccccc12)c1ccco1	-
COc1ccc(Oc2coc3cc(OC(=O)c4ccccc4OC)ccc3c2=O)cc1	-
CN(C)c1cccc2c(S(=O)(=O)Nc3ccccc3)cccc12	-
CCOC(=O)c1c(NC(=O)Cn2nc(C(F)(F)F)c3c2CCC3)sc2c1CCCC2	-
COc1ccc(/C=N/OC(=O)c2sc3nc(C(F)(F)F)nn3c2C)cc1	-
Nc1ccc(-c2nc3c(Cl)c(N)ccc3[nH]2)cc1	3.4
Cc1cccn2cc(-c3ccc(NS(=O)(=O)c4ccc(Br)cc4)cc3)nc12	7.9
CSc1nnc2c(n1)OC(/C=C/c1ccccc1)Nc1ccccc1-2 (stereo not given)	-
Cn1c(=O)c2c(nc(NCCOCCO)n2Cc2c(Cl)cccc2Cl)n(C)c1=O	-
Oc1ccc(Cl)cc1C1=Nc2ccccc2N=C(c2ccco2)C1	3.03
COc1ccccc1NC(=S)NCC(C)(C)C(=O)O	-
CCOC(=O)c1cc2nc3sccn3c2s1	-
COc1ccc(C2Nc3c(C)cccc3-c3cc(C)nn32)cc1 (stereo not given)	-

Bioassay records: PubChem, Center for Chemical Genomics, University of Michigan
